Results filed as inconclusive are left out. A call without a number means that no potency is given here. Activity calls are given as the source filed them. The call rests on the fitted dose curve; in most records, active means well fitted cell-killing curve with a large enough effect; inconclusive means small, poorly fitted or top-dose-only effect, or effect the other way; inactive means no such curve, though single readings can be large or run the other way.
Potency means the concentration at half of the fitted maximal effect.

A short description of the assay: Viability qHTS for spleen associated tyrosine kinase inhibitor (SYKi) naive MV4-11 cells (AID 1963823). Further: nearly all actives have a fitted effect of over 40% in size. The note with it: MV4-11 AML viability, CellTiter-Glo luminescence, 72 h; series mostly up to 45 µM. An outline of the steps: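 CellTiter-Glo luminescence, 10 min room-temperature incubation, gave viability. Cells: naive MV4-11 (500/well), treated 72 hr at 37 C, 5% CO2.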
For the molecule `CC1CCC2C(C)(C)CC(C)(CO)C2(O)C1C(=O)O` (stereo unspecified), the Potency entry is “inactive”.

Take `CNC(=O)c1ccc2c(c1)CCO[C@H]2CCN1CCN(c2ccc(C(N)=O)cc2)CC1`: the Potency entry was “inactive”.

Regarding `CC1(C)C[C@H](O)C[C@@]2(C)OC(=O)C=C12`, the Potency result is “inactive”.

Take `CN1C2CCC1CC(OC(=O)[C@H](CO)c1ccccc1)C2` (stereo partly specified): the Potency is 0.651 µM (active).

For `C=CC(C)(O)CC/C=C(\C)C(=O)OC1C(O)C(CO)OC(OC(=O)C23CCC(C)(C)CC2C2=CCC4C5(C)CCC(OC6OC(COC7OCC(OC(C)=O)C(O)C7OC7OC(COC(C)=O)C(O)C(O)C7OC(C)=O)C(O)C(O)C6OC6OCC(O)C(O)C6O)C(C)(C)C5CCC4(C)C2(C)C(O)C3O)C1OC1OCC(OC2OCC(O)C(OC3OCC(O)C(O)C3O)C2O)C(O)C1O` (stereo unspecified), the Potency was 0.631 µM (active).

For the molecule `Cc1cc(CO)c(O)c(C(=O)CC2CC(=O)NC(=O)C2)c1`, the Potency entry was “inactive”.

As for `Nc1c(S(=O)(=O)c2ccccc2)c2nc3ccccc3nc2n1-c1ccc(F)cc1`, the Potency result is “inactive”.

Consider `COc1cc(OC)c(C(=O)/C=C/c2ccccc2)c2c1C=CC(C)(C)O2`, for which the Potency is 10.3 µM (active).

Regarding `O=C1NC(Cc2c[nH]c3ccccc23)C(=O)NC1Cc1cnc[nH]1` (stereo unspecified), the Potency result was “inactive”.

Consider `CCN(CC)c1ccc2c(O)c(C=Nc3ccc(CC(=O)O)c(-c4c5c(nc6ccccc46)CCC(C(=O)NN)C5)c3)c(=O)oc2c1` (stereo unspecified), for which the Potency was 2.59 µM (active).

As for `C=Cc1cc(O)cc2nc(-c3ccc(O)c(F)c3)oc12`, the Potency is 23.5 µM (active).

`CC1(C)CCCC2(C)C(C(=O)O)=CCC12` (stereo unspecified): the Potency entry is “inactive”.

With `COc1cc(O)c2c(c1)C1=C[C@H](O)[C@@H](O)C[C@]1(C)OC2=O`, the Potency result is “inactive”.

`CC(c1ncncc1F)C(O)(Cn1cncn1)c1ccc(F)cc1F` (stereo unspecified): the Potency entry is “inactive”.

For the molecule `COc1ccc2c(c1)C(C(=O)N(Cc1ccc(N(C)C)cc1)c1ccc(C(C)C)cc1)CCC2` (stereo unspecified), the Potency is 16.4 µM (active).

With `C=C[C@@]1(C)CCC2C(=CCC3[C@]2(C)CCC[C@@]3(C)C(=O)O)C1` (stereo partly specified), the Potency entry was “inactive”.

For the molecule `COc1ccc2c(c1)N1C(=O)C[C@@]34C=CC[N@+]5([O-])CC[C@H]2[C@H](CC3)[C@@]145`, the Potency was 6.4 µM (active).

For the molecule `CCCCC1CCC(c2nc(-c3ccncc3)no2)CC1` (stereo unspecified), the Potency entry was “inactive”.

With `C=C1CCC2C(C)(C)CC(O)CC2(C)C1CCC(C)CC(=O)O` (stereo unspecified), the Potency entry was “inactive”.

For the molecule `Cn1ccc(NC(=O)c2cc(Oc3ccc(C(=O)N4CCC4)c(F)c3)c3c(c2)OC(C)(C)C3)n1`, the Potency result was “inactive”.

Regarding `C=C1C(=O)O[C@@H]2CC(C)=C([C@@H](C)CCCOC(C)=O)[C@@H](O)[C@H]12`, the Potency entry was “inactive”.

As for `C=C1CC[C@@H]2[C@](C)(CO)[C@H](O)CC[C@@]2(C)[C@@H]1CC(O)C1=CCOC1=O` (stereo partly specified), the Potency is 9.04 µM (active).

Regarding `CC(=O)O[C@@H]1C(=O)C(C)=C(CCC(C)CC(=O)O)[C@@]2(C)CCCC(C)(C)C12` (stereo partly specified), the Potency result was “inactive”.

In the case of `C=C(C(=O)O)C1CCC2(C)CCCC(C)(O)C2C1` (stereo unspecified), the Potency result is “inactive”.

Regarding `Nc1ccc(-c2ccnc(NCCCNC(=O)c3c(Cl)cccc3Cl)n2)cc1`, the Potency was 1.3 µM (active).

Turning to `N#CC(CCCN1CCN(/N=C/c2cccnc2)CC1)(c1ccccc1)c1ccccc1`, the Potency was 2.06 µM (active).

For `CC1(C)O[C@@]2(C)CC[C@@H]1C[C@@H]2OC1OC(CO)C(O)C(O)C1O` (stereo partly specified), the Potency entry is “inactive”.

Regarding `COc1cc(C[C@@]2(O)CO[C@@H](c3ccc(O[C@@H]4O[C@H](CO)[C@@H](O)[C@H](O)[C@H]4O)c(OC)c3)[C@H]2CO)ccc1O`, the Potency result was “inactive”.

In the case of `C=CCc1ccc(O[C@@H]2O[C@H](CO)[C@@H](O)[C@H](O)[C@H]2O)c(O[C@@H]2O[C@H](CO)[C@@H](O)[C@H](O)[C@H]2O)c1`, the Potency entry was “inactive”.

In the case of `CCC(C)(C)C1CCc2c(sc(NC(=O)c3ccc(Br)cc3)c2C#N)C1` (stereo unspecified), the Potency result was “inactive”.

For the molecule `C=CC/C=C\C/C=C\CCCCCCCc1cccc(O)c1C(=O)O`, the Potency entry was “inactive”.

On to `CC(O)CCC1C(CO[C@@H]2O[C@H](CO)[C@@H](O)[C@H](O)[C@H]2O)CC(O)CC1(C)C` (stereo partly specified), for which the Potency entry is “inactive”.

On to `C=C1CCC2C(C)(C(=O)O)CCCC2(C)C1CCC1=CCOC1=O` (stereo unspecified), for which the Potency result is “inactive”.

Take `COc1ccc(/C=C/C(=O)O[C@@H]2[C@@H](OC(C)=O)[C@@H](OC(C)=O)[C@H](O[C@H]3[C@@H]4C=CO[C@@H](O[C@@H]5O[C@H](CO)[C@@H](O)[C@H](O)[C@H]5O)[C@@H]4[C@@]4(CO)O[C@@H]34)O[C@H]2C)cc1O`: the Potency result was “inactive”.

For `O=C(O)c1cc(-c2c(-c3ccccc3)nn3ccccc23)n[nH]c1=O`, the Potency result is “inactive”.

`Cc1c(C(=O)NCc2cccnc2)nn(-c2ccc(Cl)cc2Cl)c1-c1ccc(Cl)cc1`: the Potency entry is “inactive”.

The values are drawn from PubChem BioAssay (NCATS).
